Experimental findings from PubChem BioAssay (NCATS) are described below.

Inconclusive results are not listed. Active and inactive are the calls of the source. Calls come from the whole dose curve; as a rule, active = well fitted curve in the direction sought with a large enough effect; inconclusive = small, poorly fitted or top-dose-only effect, or another doubt; inactive = no such curve, though single readings can be large; an effect the other way counts as inactive or inconclusive.

Test [1] is described as follows: Quantitative High-Throughput drug screen in 47 multiple myeloma cell lines against the NCATS MIPE library collection: AMO1_DSMZ cell viability assay (AID 1918927; note: nearly all actives have a fitted effect of over 30% in size). The method in brief: (§1)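 Inhibition of cell viability is measured here. Each line was plated at 500 cells per well, treated with MIPE 4.0 drugs, kept 48 hours at 37C, then assayed for ATP content by CellTiter-Glo luminescence.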

Test [2] can be described thus: Quantitative High-Throughput drug screen in 47 multiple myeloma cell lines against the NCATS MIPE library collection: ARP1_JJKsccF8 cell viability assay (AID 1918928; note: nearly all actives have a fitted effect of over 40% in size). Summed up: (§2)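 ATP readout (CellTiter-Glo), 48 h drug incubation, 37 °C/5% CO2, 500 cells per well; normalisation to DMSO (100%) and media-only (0%) controls.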
The nature of test [3]: Quantitative High-Throughput drug screen in 47 multiple myeloma cell lines against the NCATS MIPE library collection: ARD_JJKsccE7 cell viability assay (AID 1918929). The method in brief:
as §1

The nature of test [4]: Quantitative High-Throughput drug screen in 47 multiple myeloma cell lines against the NCATS MIPE library collection: KMM1_JCRB cell viability assay (AID 1918960). Note: nearly all actives have a fitted effect of over 30% in size. The method in brief: as §2
A short description of test [5]: Quantitative High-Throughput drug screen in 47 multiple myeloma cell lines against the NCATS MIPE library collection: KHM11_PLB cell viability assay (AID 1918962). Note: nearly all actives have a fitted effect of over 35% in size. Summed up: (§3)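 Luminescent ATP measurement with CellTiter-Glo gives viability, scaled between DMSO-only wells (100%) and media-only wells (0%). Cells, 500 per well, faced library compounds for 48 hours at 37C.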

A short description of test [6]: Quantitative High-Throughput drug screen in 47 multiple myeloma cell lines against the NCATS MIPE library collection: JIM3_ECACC cell viability assay (AID 1918963; note: nearly all actives have a fitted effect of over 35% in size). Summed up: as §3
Test [7] is described as follows: Quantitative High-Throughput drug screen in 47 multiple myeloma cell lines against the NCATS MIPE library collection: JJN3_DSMZ cell viability assay (AID 1918966; note: nearly all actives have a fitted effect of over 50% in size). The method in brief: as §1
A short description of test [8]: Quantitative High-Throughput drug screen in 47 multiple myeloma cell lines against the NCATS MIPE library collection: KMS27_JCRB cell viability assay (AID 1918970). Note: nearly all actives have a fitted effect of over 30% in size. Particulars: KMS27 myeloma cells, CellTiter-Glo ATP viability, 48 h; viability (% of DMSO): at 45.8 µM (top of the series). Summed up:
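Myeloma cells (500 per well) were exposed to MIPE 4.0 compounds for 48 h at 37 °C, 5% CO2; viability was read as ATP luminescence with CellTiter-Glo, normalized to DMSO-only (100%) and media-only (0%) wells.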
(In general: Cellular ATP, detected with luciferase, serves as a proxy for viable cell number.)

The nature of test [9]: Quantitative High-Throughput drug screen in 47 multiple myeloma cell lines against the NCATS MIPE library collection: EJM_DSMZ cell viability assay (AID 1918926; note: nearly all actives have a fitted effect of over 30% in size). The method in brief: as §1
Test [10] can be described thus: Quantitative High-Throughput drug screen in 47 multiple myeloma cell lines against the NCATS MIPE library collection: Karpas620_DSMZ cell viability assay (AID 1918959). Note: nearly all actives have a fitted effect of over 30% in size. Summed up: as §3
Test [11] can be described thus: Quantitative High-Throughput drug screen in 47 multiple myeloma cell lines against the NCATS MIPE library collection: JIM1_ECACC cell viability assay (AID 1918964). Summed up: as §1
The nature of test [12]: Quantitative High-Throughput drug screen in 47 multiple myeloma cell lines against the NCATS MIPE library collection: INA6_PLB cell viability assay (AID 1918965; note: nearly all actives have a fitted effect of over 55% in size). The method in brief:
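Steps: seed 500 cells per well; pin-transfer MIPE 4.0 library; incubate 48 h at 37C, 5% CO2, humidified; add CellTiter-Glo, 5 min room temperature; read luminescence.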

Test [13] in a line: Quantitative High-Throughput drug screen in 47 multiple myeloma cell lines against the NCATS MIPE library collection: H1112_PLB cell viability assay (AID 1918967; note: nearly all actives have a fitted effect of over 30% in size). The method in brief:
as §1

Test [14] is described as follows: Quantitative High-Throughput drug screen in 47 multiple myeloma cell lines against the NCATS MIPE library collection: Karpas25_ECACC cell viability assay (AID 1918968; note: nearly all actives have a fitted effect of over 35% in size). Summed up: as §1
Test [15] in a line: Quantitative High-Throughput drug screen in 47 multiple myeloma cell lines against the NCATS MIPE library collection: KMS12BM_JCRB cell viability assay (AID 1918971). Note: nearly all actives have a fitted effect of over 35% in size. The method in brief: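 qHTS of the MIPE 4.0 collection: 500 myeloma cells/well, 48 h drug exposure at 37C in 5% CO2, then CellTiter-Glo for 5 min at room temperature before luminescence reading.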
Potency is the fitted concentration of half-maximal effect.

In the case of `Cc1ccc(C(=O)N(CCCN)[C@@H](c2oc3cc(Cl)ccc3c(=O)c2Cc2ccccc2)C(C)C)cc1`, the Potency in [1] is 0.001 µM (active); in test [3], 0.001 µM (active); in test [4], 0.001 µM (active); in test [5], 9.35 µM (active); in test [7], 18.7 µM (active). The Potency entry in test [2], in test [6] and in test [8] was “inactive” each time.

For the molecule `CN(C)CC[C@H](CSc1ccccc1)Nc1ccc(S(=O)(=O)NC(=O)c2ccc(N3CCN(Cc4ccccc4-c4ccc(Cl)cc4)CC3)cc2)cc1[N+](=O)[O-]`, the Potency in test [9] is 5.9 µM (active); in test [2] it was 13.2 µM (active); in [10], 0.0662 µM (active); in [4], 4.69 µM (active); in [5] it was 5.26 µM (active); in [11] it was 1.48 µM (active). Further, the Potency in test [12] is 18.7 µM (active); in test [7], 8.33 µM (active); in [13], 0.0743 µM (active); in test [14] it was 1.48 µM (active); in test [8] it was 0.0187 µM (active); in [15], 0.187 µM (active).

As to `CC(C)CN(C[C@H](O)[C@H](Cc1ccccc1)NC(=O)O[C@H]1CCOC1)S(=O)(=O)c1ccc(N)cc1`, the Potency result in test [1], in test [10], in test [4] and in test [8] was “inactive” each time. Further, the Potency is 1.87 µM (active) in [7] and 18.7 µM (active) in [13].

Regarding `NCc1c[nH]c(=S)n1[C@H]1CCc2c(F)cc(F)cc2C1`, the Potency is 20.9 µM (active) in [1]; 18.7 µM (active) in [2]; 26.4 µM (active) in test [3]; 23.5 µM (active) in [14]; 11.8 µM (active) in [8]; 13.2 µM (active) in test [15].

Regarding `COc1c(C)c2c(c(O)c1CC=C(C)CCC(=O)O)C(=O)OC2`, the Potency was 0.935 µM (active) in [1]; 6.62 µM (active) in test [2]; 4.69 µM (active) in test [6]; 9.35 µM (active) in [11]; 0.935 µM (active) in test [12]; 4.69 µM (active) in [7]. In addition, the figures for the Potency in test [13], in test [14] and in test [15] were 4.18 µM (active), 13.2 µM (active) and 3.32 µM (active), respectively. Moreover, the Potency entry in test [10] and in test [4] was “inactive” each time.

With `CCCCC(C=O)NC(=O)C(CC(C)C)NC(=O)OCc1ccccc1` (stereo not drawn), the Potency result in [1], in [3], in [10], in test [4], in test [5] and in test [13] was “inactive” each time. Further, the Potency in [12] was 16.6 µM (active); in test [15], 20.9 µM (active).

On to `O=C(Nc1cccc2c(=O)cc(-c3nn[nH]n3)oc12)c1ccc(OCCCCc2ccccc2)cc1`, for which, in test [9], the Potency entry was “inactive”. For the same molecule, the Potency in test [12] and in test [14] was 18.7 µM (active) throughout.

On to `CCC[C@H](Nc1nc(-c2ccc(NC(=O)NCC)c(OC)c2)ncc1C)c1cccnc1`, for which the Potency was 0.001 µM (active) in test [1]; 0.0083 µM (active) in test [2]; 0.001 µM (active) in test [3]; 0.001 µM (active) in test [4]; 0.001 µM (active) in test [12]; 0.0235 µM (active) in [7]. For the same molecule, the Potency in test [13] is 0.0047 µM (active); in [8], 0.001 µM (active). In test [5], the Potency entry is “inactive”.

As for `O=[N+]([O-])c1ccc(Nc2ccccc2-c2ccccc2)c2nonc12`, the Potency entry in test [2] was “inactive”. Besides, the Potency in [10] was 20.9 µM (active); in test [12], 26.4 µM (active); in test [13], 18.7 µM (active); in test [14], 18.7 µM (active).

Regarding `COc1ccc2cc1Oc1ccc(cc1)C[C@H]1c3cc(c(OC)cc3CCN1C)Oc1c(OC)c(OC)cc3c1[C@H](C2)N(C)CC3`, the Potency in test [3] was 6.62 µM (active); in test [10], 5.26 µM (active); in test [4] it was 5.9 µM (active); in test [6], 18.7 µM (active); in [12], 18.7 µM (active); in test [13], 20.9 µM (active). The Potency in [14] was 20.9 µM (active); in test [8], 3.72 µM (active); in test [15], 13.2 µM (active).

For `Nc1nc(Cl)nc2c1ncn2[C@@H]1O[C@H](CO)[C@@H](O)[C@H]1F`, the Potency in [1] is 0.0418 µM (active); in [2] it was 2.35 µM (active); in test [3], 0.418 µM (active); in test [10], 0.469 µM (active); in test [5] it was 0.0148 µM (active); in test [6], 0.418 µM (active). The Potency in test [12] was 0.0148 µM (active); in test [7] it was 0.372 µM (active); in test [14], 0.526 µM (active).

On to `C#C[C@]1(O)CC[C@H]2[C@H]3CCc4cc(OC)ccc4[C@H]3CC[C@@]21C`, for which the Potency in test [1] is 26.4 µM (active); in test [3] it was 23.5 µM (active); in test [5], 18.7 µM (active); in test [12], 16.6 µM (active); in [15], 18.7 µM (active). Besides, the Potency result in [2] and in [6] was “inactive” throughout.

Take `CO[C@H]1C=CO[C@@]2(C)Oc3c(C)c(O)c4c(O)c(c(C=NN5CCN(C)CC5)c(O)c4c3C2=O)NC(=O)C(C)=CC=C[C@H](C)[C@H](O)[C@@H](C)[C@@H](O)[C@@H](C)[C@H](OC(C)=O)[C@H]1C`: the Potency result in test [3], in test [10], in [4] and in [8] was “inactive” each time. The Potency in test [7] was 1.19 µM (active).
